Screening data deposited in PubChem BioAssay by National Center for Advancing Translational Sciences (NCATS).
NS1 function inh: influenza NS1 inhibition; hit rate 0.4% among 270,000; AID 2326; Potency, µM (highest dose often 46.1 µM); calls by dose curve; also: actives are rising curves; nearly all actives have a fitted effect of over 50% in size
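A cell-based growth assay was used: compounds that relieve NS1-induced slow growth of budding yeast raise OD600. Assay medium was yeast nitrogen base with ammonium sulphate and -URA supplement, pH 6.0, with 2% galactose.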
Giardia FBPA inh-1: Giardia lamblia aldolase inhibition; A8B2U2; purified Giardia FBPA; Potency, µM (titrated, usually from 59.6 µM), actives largely listed as inhibitors; hit rate 0.71% among 290,000; AID 2451; also: nearly all actives have a fitted effect of over 55% in size
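40 nM FBPA preincubated 10 min at RT with compound (up to 57.5 uM final), then substrate plus GAPDH/TPI/NAD/arsenate coupling and diaphorase/resazurin added. Fluorescence read after 20 min at RT, 525/598 nm.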
Pf growth 96h: P. falciparum growth inhibition at 96 hours; AID 504834; P. falciparum luciferase reporter growth, 96 h; hit rate 6.9% among 320,000; Potency, µM (doses to about 28.7 µM), most hits filed as inhibitors
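Cell-based qHTS: luciferase-tagged P. falciparum in erythrocytes (2% hematocrit, 0.05% parasitemia final) incubated with compounds for 96 hours, 37 C, 5% CO2; luciferase detection reagent then added and luminescence measured.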
CHX counter: affects cycloheximide protein synthesis inhibition readout, counter-screen. cell reporter, cycloheximide protein synthesis inhibition counterscreen. max response, %. hit rate 12% among 300,000. AID 2314; in the data active = max response mostly above about 13%, no sharp cut-off; inactive = mostly below about 14%; also: read at 38.3 µM for the half of the compounds with a filed dose
Pf growth 48h: P. falciparum growth inhibition at 48 hours (one generation); P. falciparum luciferase growth in erythrocytes, 48 h; Potency, µM (highest dose often 28.7 µM), usual class: inhibitors; AID 504832; hit rate 5.9% among 310,000
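Growth was read as firefly luciferase luminescence after a 48 h, 37 C, 5% CO2 exposure of compounds to reporter-bearing P. falciparum cultures (0.1% parasitemia, 2% hematocrit final) in Albumax-supplemented RPMI 1640.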
Shiga inhibitor: Shiga toxin inhibition; Vero cells, Shiga toxin protein synthesis inhibition reporter; inhibition, % at 38.7 µM; hit rate 9.2% among 290,000; in the data active = inhibition mostly above about 28%, no sharp cut-off; inactive = mostly below about 43%
Giardia growth: Giardia lamblia growth inhibition | shares compounds with Giardia FBPA inh-1 | Giardia lamblia trophozoite growth inhibition | Potency, µM (top dose mostly 57.5 µM), actives largely listed as inhibitors | hit rate 5% among 1,500 | AID 2785;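 also: trophozoites exposed to compound for 48 h at 37 °C; nearly all actives have a fitted effect of over 70% in size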
Mammalian tox: mammalian cytotoxicity of Giardia aldolase inhibitor hits | shares compounds with Giardia FBPA inh-1 | mammalian cell viability counter-screen, qHTS | Potency, µM (titrated, usually from 57.5 µM), most hits filed as inhibitors | hit rate 4% among 1,500 | AID 2786;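 also: Chinese hamster ovary cells used as mammalian cytotoxicity surrogate; viability measured as cellular ATP by luminescence; compound exposure lasted 48 h before reading; nearly all actives have a fitted effect of over 60% in size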
Giardia FBPA inh-2: confirmation of Giardia fructose-bisphosphate aldolase inhibitors. Potency, µM (doses to about 57.5 µM), most hits filed as inhibitors. purified Giardia aldolase enzyme activity, qHTS. shares compounds with Giardia FBPA inh-1. hit rate 5% among 1,500; also: nearly all actives have a fitted effect of over 45% in size
Rabbit aldolase: rabbit FBP aldolase inhibition by Giardia aldolase hits. shares compounds with Giardia FBPA inh-1. Rabbit muscle FBPA enzyme inhibition, selectivity counter-screen. Potency, µM (highest dose often 57.5 µM), hits mostly inhibitors. hit rate 4% among 1,500. AID 2794; also: nearly all actives have a fitted effect of over 60% in size
Target sequence (P00883 whole entry, looked up): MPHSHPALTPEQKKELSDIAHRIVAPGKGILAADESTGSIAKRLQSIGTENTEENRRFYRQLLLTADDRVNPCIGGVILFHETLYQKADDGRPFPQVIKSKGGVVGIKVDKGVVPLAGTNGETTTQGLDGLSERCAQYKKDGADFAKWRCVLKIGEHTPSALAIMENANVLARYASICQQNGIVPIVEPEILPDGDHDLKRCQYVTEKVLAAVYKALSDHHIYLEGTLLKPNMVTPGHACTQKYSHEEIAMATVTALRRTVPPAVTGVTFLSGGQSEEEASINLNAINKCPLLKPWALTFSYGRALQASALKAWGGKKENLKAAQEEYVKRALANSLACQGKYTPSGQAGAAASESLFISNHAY
GAPDH counter: counter-screen for Giardia aldolase inhibitors: GAPDH coupling enzyme | AID 2795 | shares compounds with Giardia FBPA inh-1 | GAPDH coupling enzyme counterscreen, biochemical, qHTS | Potency, µM (titrated, usually from 57.5 µM), hits mostly inhibitors | hit rate 6% among 1,500; also: nearly all actives have a fitted effect of over 55% in size
Numbers stand for hits; . = inactive; ? = inconclusive; / = no result given; [ ] = remark or other dose. Most compounds without a hit are left out; they make up all but 21% or so of the library. Unless noted, calls follow the shape of the dose curve; as a rule, active = well fitted curve in the direction sought with a large enough effect; inconclusive = small, poorly fitted or top-dose-only effect, or another doubt; inactive = no such curve, though single readings can be large; an effect the other way counts as inactive or inconclusive.

SMILES | NS1 function inh | Giardia FBPA inh-1 | Pf growth 96h | CHX counter | Pf growth 48h | Shiga inhibitor | Giardia growth | Mammalian tox | Giardia FBPA inh-2 | Rabbit aldolase | GAPDH counter
Cc1ccc(C(=S)N2CCN(Cc3ccccc3)CC2)s1 | / | 17.7µM | . | . | . | . | . | . | ? | ? | ?
CCN(CC)S(=O)(=O)c1ccc(/C=C/C(=O)OCC(=O)Nc2cccnc2Cl)cc1 | / | / | . | / | . | / | / | / | / | / | /
COC1CCCCC1Nc1ccc(C)c(C)c1 (stereo unspecified) | . | 19.9µM | 2.08µM | . | . | . | .[10.4 µM] | . | . | . | .
O=C(N/N=C/c1cccnc1)c1cc(O)c(O)c(O)c1 | . | 10µM | . | . | . | . | ? | . | . | . | .
O=C(CCNC(=O)C1CCN(S(=O)(=O)c2ccc(F)cc2)CC1)NCc1cccc(Cl)c1 | . | / | ? | . | . | . | / | / | / | / | /
C(=N\Nc1ccc2nncn2n1)/c1ccccn1 | . | 14µM | 9.3µM | . | . | . | . | ? | . | . | .
COc1ccc(CNC(=O)CN(C)Cc2ccc(C(C)(C)C)cc2)cc1 | . | 22.4µM | . | . | ? | . | .[10.4 µM] | . | . | . | .
O=C(CCCN1C(=O)/C(=C/c2ccco2)SC1=S)Nc1cccc(C(=O)O)c1 | . | 15.8µM | 13.1µM | . | . | . | .[10.4 µM] | . | . | . | .
O=C(Nc1nc(-c2ccccc2)cs1)c1ccc2c(c1)S(=O)(=O)c1ccccc1C2=O | . | . | . | . | . | . | / | / | / | / | /
CC1CN(C/C(=N\O)C23CC4CC(CC(C4)C2)C3)CC(C)O1 (stereo unspecified) | . | . | . | . | . | . | / | / | / | / | /
CC1CCCN(S(=O)(=O)c2ccc(C(=O)Nc3nnc(-c4ccccn4)o3)cc2)C1 (stereo unspecified) | . | 17.7µM | ? | . | . | . | . | . | . | . | .
O=C(Nc1nnc(-c2ccco2)o1)c1ccc(S(=O)(=O)N2CCCC2)cc1 | / | 5µM | ? | . | 11.7µM | . | .[10.4 µM] | . | . | . | .
CC1=NN(C(N)=S)C(C)(C)C1 | . | 11µM | . | . | . | . | . | . | . | . | .
CCCCc1c(O)nc(SC2CC(=O)N(c3ccc(C(=O)OCC)cc3)C2=O)[nH]c1=O (stereo unspecified) | . | 7.08µM | ? | . | . | . | .[10.4 µM] | . | . | . | .
CCOc1ccc(NC(C)=O)cc1 | . | . | . | . | . | . | / | / | / | / | /
CCN(CC)S(=O)(=O)c1cccc(C(=O)OCC(=O)Nc2ccc3c(c2)c2ccccc2n3CC)c1 | . | . | . | . | . | . | / | / | / | / | /
O=c1c2c([nH]n1-c1ccccc1)CCSC2 | . | . | . | . | . | . | / | / | / | / | /
O=C(CNCc1ccco1)Nc1ccc(N2CCCCCC2)cc1 | . | 18µM | . | 30 | . | . | ? | . | . | . | .
CCCCCCCCCCCCOCCCN | / | / | ? | / | . | / | / | / | / | / | /
CN(Cc1cnc2nc(N)nc(N)c2n1)c1ccc(C(=O)N[C@H](CCC(=O)O)C(=O)O)cc1 | / | . | / | / | / | / | / | / | / | / | /
O=S(=O)(c1ccccc1Cl)N1CCC(O)(c2cccnc2)CC1 | . | . | . | . | . | . | / | / | / | / | /
O=C(Nc1ccc(N2CCOCC2)c2nonc12)C1CCCC1 | . | 0.5µM | / | 18.3 | . | . | . | . | . | . | .
CC(=O)O[C@@H]1CC[C@@]2(C)[C@H](C1)[C@H](OC(C)=O)C[C@@H]1[C@@H]2C[C@H]2[C@@H]3CN4C[C@H](C)CC[C@H]4[C@H](C)[C@H]3CC[C@@]12O | / | . | / | . | / | . | / | / | / | / | /
O=C(O)c1ccc2cccnc2c1O | . | 20µM | . | . | . | . | . | . | ? | . | .
